This is a sample that favours compounds with a hit; in the whole collection about 3.4% have one here.
COUP-TFII inh – blocks human COUP-TFII nuclear receptor | HEK293T NGFI-A luciferase reporter, luminescence | P24468 | 0.7% of 370,000 active | inhibition, % at 8.6 µM;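 active = inhibition above a per-plate cutoff, mean inhibition of test wells between control levels plus 3 SD, cut at about 38% in these data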;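 note: cells cotransfected with COUP-TFII expression vector driving the NGFI-A reporter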
Target sequence (P24468 whole entry, looked up): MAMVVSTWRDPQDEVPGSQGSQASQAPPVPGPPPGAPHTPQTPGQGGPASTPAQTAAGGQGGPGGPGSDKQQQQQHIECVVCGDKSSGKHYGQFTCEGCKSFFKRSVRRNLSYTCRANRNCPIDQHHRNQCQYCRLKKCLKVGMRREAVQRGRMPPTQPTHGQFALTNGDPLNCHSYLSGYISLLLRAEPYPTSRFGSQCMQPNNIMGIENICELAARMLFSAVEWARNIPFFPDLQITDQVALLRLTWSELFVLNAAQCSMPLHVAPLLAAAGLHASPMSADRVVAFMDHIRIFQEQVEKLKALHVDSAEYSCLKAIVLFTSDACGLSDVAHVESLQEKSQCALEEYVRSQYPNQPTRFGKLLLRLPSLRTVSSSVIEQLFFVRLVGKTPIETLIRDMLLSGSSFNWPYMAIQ
Gli-Sufu block – blocks Gli-Sufu signaling in a luciferase reporter; Sufu-KO-LIGHT fibroblasts, Gli luciferase reporter luminescence; inhibition, % at 5 µM; 0.74% of 340,000 active; AID 588413;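 active = inhibition above about 55%, limit read from the data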
Cardio protect – modulators protecting cardiomyocytes from myocardial damage; protection from H2O2 cell death, % at 20 µM; H9c2 cardiomyocytes, H2O2 injury protection, ATPLite, 2 h; 0.63% of 360,000 active;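 active = compounds giving at least 50% protection of heart cells from peroxide-induced death in the single-dose screen, raw or plate-pattern-corrected value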
GAA850 FXN act – increases GAA850 frataxin promoter reporter activity; activation, % at 6 µM; AID 540364; 0.56% of 360,000 active; HEK293 lucGAA850 FXN promoter luciferase reporter, 24 h; percent of 10 µM SAHA response;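 active = activation above the average of all compounds screened plus 3 SD, cutoff fixed separately per campaign, cut at about 7.5% in these data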
SMARCA2 activ – SMARCA2 function activation, primary screen. MG213 cells, MMTV-luciferase reporter, dexamethasone, overnight. 1% of 370,000 active. activation, % at 9.1 µM; in the data active = activation above about 7.8%
GalR3 antag – antagonists of human GalR3 | O60755 | HEK293 GalR3-CNG cAMP membrane potential fluorescence; galR3 body fused to GalR1 C-terminus | inhibition, % at 3 µM | 0.44% of 360,000 active;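 active = inhibition above the screen-wide average plus 3 SD, cut at about 13% in these data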;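 note: forskolin and galanin both at EC90 stimulate the cells; cAMP rise reported by CNG channel membrane potential dye signal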
Target sequence (O60755 1-299 limits assumed): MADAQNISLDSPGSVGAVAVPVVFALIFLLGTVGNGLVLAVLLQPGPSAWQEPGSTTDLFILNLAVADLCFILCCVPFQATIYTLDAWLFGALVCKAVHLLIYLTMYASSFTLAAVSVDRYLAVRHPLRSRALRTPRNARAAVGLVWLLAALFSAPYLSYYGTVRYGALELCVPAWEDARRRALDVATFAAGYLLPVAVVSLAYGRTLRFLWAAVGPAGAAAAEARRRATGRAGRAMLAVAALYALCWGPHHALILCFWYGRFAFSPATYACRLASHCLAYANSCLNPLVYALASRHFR
GalR3 antag conf – confirmation of human galanin receptor 3 antagonists; shares compounds with GalR3 antag; HEK293 GalR3 CNG cAMP biosensor, membrane potential fluorescence; galR3 fused to GalR1 carboxy tail; challenged with forskolin and galanin at EC90; inhibition, % at 3 µM; 59% of 1,600 active; AID 652245;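 active = inhibition above the primary screen's cutoff, the mean inhibition of all screened compounds plus 3 SD, cut at about 13% in these data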
CNG parental – acts as nonspecific agonist in parental HEK-CNG cells; AID 652268; shares compounds with GalR3 antag; HEK293-CNG parental cells, cAMP membrane potential fluorescence; normalised: DMSO wells 0%, forskolin wells 100%; 10% of 1,600 active; activation, % at 3 µM; in the data active = activation above about 1.3%
SMARCA2 conf – SMARCA2 activation, confirmation screen; AID 652260; shares compounds with SMARCA2 activ; activation, % at 9.1 µM; MG213 cells, MMTV-luciferase with dexamethasone, luminescence, overnight; MG213 cells expressing E1A, Rb sequestered; DMSO wells 0%, reference activator 100%; 30% of 3,500 active;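 active = activation above its plate's cutoff, the mean activation of tested wells plus 3 SD, cut at about 7.9% in these data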
GAL4-VP16 Luc – GAL4-VP16 reporter activation counter-screen. HEK293 GAL4-VP16 pG5luc reporter, luciferase luminescence; scaled: DMSO wells 0%, SAHA wells 100%. shares compounds with SMARCA2 activ. activation, % at 9.1 µM. AID 686939. 41% of 3,500 active;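 active = activation above the solvent-only control well mean plus 3 SD, averaged across control plates, cut at about 5.2% in these data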
Gal4-VP16 ctr – VP16 inhibition counter-screen for COUP-TFII; shares compounds with COUP-TFII inh; 25% of 2,500 active; AID 687007; HEK293 Gal4-VP16 luciferase reporter, luminescence; inhibition, % at 8.5 µM; in the data active = inhibition above about 13%
NR2F2 inh conf – confirmation of human COUP-TFII (NR2F2) inhibitors | AID 687008 | 45% of 2,500 active | shares compounds with COUP-TFII inh | HEK293 NGFI-A luciferase reporter, luminescence | inhibition, % at 8.5 µM;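 active = mean inhibition over three repeats above a set limit taken from the earlier primary screen, cut at about 38% in these data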
A number is an active result; i = inactive; nt = not tested or not shown.

SMILES | COUP-TFII inh | Gli-Sufu block | Cardio protect | GAA850 FXN act | SMARCA2 activ | GalR3 antag | SMARCA2 conf | GAL4-VP16 Luc | others
Cc1ccc(S(=O)(=O)c2c(C)c(C)c(C)[nH]c2=O)cc1 | i | i | i | i | i | i | nt | nt
O=C(NCC1CCCO1)c1sc2cc(Cl)ccc2c1Cl (centres undefined) | i | i | i | i | 10 | i | 8.4 | 9.4
COc1cccc2c1C(=O)C=C(C)C2=O | i | i | i | i | i | i | nt | nt
CN(C(=O)c1cccc(NC(=O)c2cccs2)c1)c1ccccc1 | i | i | i | i | i | i | nt | nt
Cc1ccc(-c2csc(NC(=O)C3CCN(S(=O)(=O)c4cccs4)CC3)n2)cc1 | 69 | i | i | i | i | 101 | nt | nt | GalR3 antag conf=104;CNG parental=i;Gal4-VP16 ctr=i;NR2F2 inh conf=50
CCN1/C(=C\c2ccc3cc(C)ccc3[n+]2CC)Sc2cc(C)c(C)cc21 | 67 | 88 | i | i | i | 59 | nt | nt | GalR3 antag conf=74;CNG parental=6.3;Gal4-VP16 ctr=i;NR2F2 inh conf=53
CC(=O)c1cccc(NS(=O)(=O)c2ccc(NC(=O)N3CCCCC3)cc2)c1 | 56 | i | i | i | i | 83 | nt | nt | GalR3 antag conf=97;CNG parental=i;Gal4-VP16 ctr=14;NR2F2 inh conf=44
COc1ccccc1NC(=O)CSc1nnc(C)s1 | i | i | i | i | i | i | nt | nt
CN(CCOc1ccc(Cl)cc1)C(=O)c1cccc(S(=O)(=O)N2CCN(Cc3ccccc3)CC2)c1 | 67 | i | i | i | i | 31 | nt | nt | GalR3 antag conf=84;CNG parental=i;Gal4-VP16 ctr=15;NR2F2 inh conf=58
Cc1ccc(Oc2ccccc2NC(=O)CSCC(=O)Nc2cc(C)on2)cc1 | 62 | i | i | i | i | 84 | nt | nt | GalR3 antag conf=68;CNG parental=i;Gal4-VP16 ctr=i;NR2F2 inh conf=49
CCOP(=O)(OCC)C(NC(=O)c1cccs1)C(F)(F)F (centres undefined) | i | i | i | i | i | i | nt | nt
COc1ccc(C=C2CS(=O)(=O)CC(=Cc3ccc(OC)cc3)C2=O)cc1 | 71.3 | nt | i | i | 13.6 | i | i | i | Gal4-VP16 ctr=46.7;NR2F2 inh conf=64.5
O=C1/C(=C/c2ccco2)CCC1C1CCCC1 (centres undefined) | i | i | i | i | i | i | nt | nt
COC(=O)C1=C(C)NC(C)=C(C(=O)OC)C1C(=O)OCC(=O)c1ccc(Br)cc1 | i | i | i | i | i | i | nt | nt
CC(=O)NC1C(=O)N(CCc2ccccc2)c2ccc(Br)cc21 (centres undefined) | i | i | i | i | i | i | nt | nt
CCOC(=O)c1[nH]c2ccc(F)cc2c1NC(=O)c1ccccc1C(=O)O | i | i | i | i | i | i | nt | nt
Cn1c(C(=O)OCC(=O)NCc2ccco2)cc2sccc21 | i | i | i | i | 14.3 | i | i | i
COc1ccc(OCc2cccc(C(=O)NN)c2)cc1 | i | i | i | i | 13 | i | 9.4 | 16
COc1cc(C)ccc1OCCCOc1ccccc1Cl | i | i | i | i | 9.5 | i | 13 | 8.9
CCOC(=O)c1cnc(-n2nc(C)cc2C)nc1NC1CCCCC1 | 77 | 82 | i | i | i | 34 | nt | nt | GalR3 antag conf=73;CNG parental=6.8;Gal4-VP16 ctr=i;NR2F2 inh conf=72
Cc1cc(C)nc(/N=C(\N)Nc2ccc(OCc3ccccc3)cc2)n1 | 47 | i | i | i | i | 35 | nt | nt | GalR3 antag conf=i;CNG parental=7.8;Gal4-VP16 ctr=i;NR2F2 inh conf=i
CCOc1ccccc1OCC(=O)Nc1nnc(COC)s1 | i | i | i | i | i | i | nt | nt
CCc1cc(C(=O)O)c(NC(=O)/C=C/c2ccc(OC)cc2)s1 | i | i | i | i | 13 | i | i | 6.1
CC(=O)NC(c1ccccc1)c1nc(-c2ccccc2)cs1 (centres undefined) | i | nt | i | i | i | i | nt | nt
CC(NC(=O)c1ccccc1Cl)C1CC2CCC1C2 (centres undefined) | i | i | i | i | i | i | nt | nt
SMILES | COUP-TFII inh | Gli-Sufu block | Cardio protect | GAA850 FXN act | SMARCA2 activ | GalR3 antag | SMARCA2 conf | GAL4-VP16 Luc | others
CC1CN(C(=O)COC(=O)c2cccc(S(=O)(=O)N3CCc4ccccc43)c2)CC(C)O1 (centres undefined) | i | i | i | i | i | i | nt | nt
C#Cc1ccc([C@H]2C=C(C(=O)NCc3ccccc3)O[C@@H](OCC)[C@@H]2CCCO)cc1 | i | i | i | i | i | i | nt | nt
COC(=O)Cc1csc(Nc2ccccc2)n1 | i | i | i | i | 8.4 | i | i | i
O=C(NCCN1CCOCC1)c1sc2cc(Cl)ccc2c1Cl | i | i | i | i | i | i | nt | nt
COc1ccc(NC(=S)N(C)CC2COc3ccccc3O2)cc1 (centres undefined) | i | i | i | i | i | i | nt | nt
CN1CCN(S(=O)(=O)c2ccc3c(c2)OCCO3)CC1 | i | i | i | i | i | i | nt | nt
C[n+]1c2n(c3ccccc31)N=C(c1cc(C(C)(C)C)c(O)c(C(C)(C)C)c1)CS2 | 81 | 89 | i | i | i | 19 | nt | nt | GalR3 antag conf=30;CNG parental=17;Gal4-VP16 ctr=29;NR2F2 inh conf=87
CCN1/C(=C/c2ccc3cc(C)cc(C)c3[n+]2CC)Sc2cc(C)ccc21 | 66 | 90 | i | i | i | 49 | nt | nt | GalR3 antag conf=58;CNG parental=9.7;Gal4-VP16 ctr=23;NR2F2 inh conf=69
Cc1cc(-n2cnnn2)ccc1C(C)C | i | i | i | i | 8.5 | i | i | i
Cc1ccc(S(=O)(=O)Nc2c(NC3CCCCC3)c3ccccc3oc2=O)c(C)c1 | nt | i | i | i | nt | nt | nt | nt
CCOc1cc2c(C)cc(=O)oc2cc1Cl | i | i | i | i | 9.9 | i | i | i
CCN(CC)S(=O)(=O)c1ccc(C(=O)Nc2cc(C)cc(C)c2)cc1 | i | i | i | i | i | i | nt | nt
OC[C@H]1CC[C@@H]2O[C@H](CCc3ccc(-c4ccc(F)cc4)cc3)[C@@H](n3cc(C4CC4)nn3)C[C@@H]2O1 | i | nt | nt | nt | i | nt | nt | nt
CC(C)(C)Nc1ncnc2sc(-c3ccccc3)cc12 | i | i | i | i | i | i | nt | nt
O=C(CCl)NC1CCCCN(Cc2ccc(OC(F)(F)F)cc2)C1=O (centres undefined) | i | nt | nt | nt | i | nt | nt | nt
CC(C)N1CCCCC(NC(=O)COCc2ccccc2)C1=O (centres undefined) | i | nt | nt | nt | i | nt | nt | nt
COc1ccccc1CNc1ncnc2sccc12 | 62 | i | i | i | i | 76 | nt | nt | GalR3 antag conf=104;CNG parental=i;Gal4-VP16 ctr=i;NR2F2 inh conf=53
Cc1nc(N2CCN(c3ccccn3)CC2)c2c(C)c(C(=O)Nc3c(F)cc(F)cc3Br)sc2n1 | 42 | i | i | i | i | i | nt | nt | Gal4-VP16 ctr=i;NR2F2 inh conf=i
COc1cccc(-n2c(CN3CCN(Cc4ccccc4)CC3)nc3ccc([N+](=O)[O-])cc3c2=O)c1 | i | nt | nt | nt | 12 | i | i | i
